Laboratory results as given in PubChem BioAssay (Tox21).
Inconclusive results are not listed. Where a call stands in place of a potency, no number is given. The source made the active and inactive calls. Calls follow the shape of the dose curve; as a rule, active = well fitted cell-killing curve with a large enough effect in the repeat runs; inconclusive = weak or mixed curves; inactive = no such curve, though single readings can be large or run the other way.

assay: qHTS assay to identify small molecule antagonists of the peroxisome proliferator-activated receptor delta (PPARd) signaling pathway - cell viability counter screen (AID 743213); conditions: PPARd-bla HEK293H viability, CellTiter-Glo luminescence, 17 h; series mostly up to 62 µM; also: nearly all actives have a fitted effect of over 50% in size
Source text: U.S. Tox21 Program National Center for Advancing Translational Sciences [NCATS] NIH Chemical Genomics Center [NCGC] U.S. Environmental Protection Agency [EPA] National Institutes of Environmental Health Sciences [NIEHS] National Toxicology Program [NTP] U.S. Food and Drug Administration [FDA] Tox21 Assay Overview: The peroxisome proliferator-activated receptors (PPARs) are lipid-activated transcription factors of the nuclear receptor superfamily with three distinct subtypes namely PPAR alpha, PPAR delta (PPARd) and PPAR gamma. All these subtypes heterodimerizes with Retinoid X receptor (RXR) and have different physiological functions. […] To identify the compounds that inhibit PPAR-delta signaling, GeneBLAzer PPAR delta UAS-bla HEK293H cell line (Invitrogen, Carlsbad, CA, USA) containing a beta-lactamase reporter gene under the control of an Upstream Activator Sequence (UAS) was used to screen the Tox21 compound library. The cytotoxicity of the Tox21 compound library against the PPARd-bla cell line was tested in parallel by measuring the cell viability using CellTiter-Glo assay (Promega, Madison, WI) in the same wells.
Tox21 Assay Protocol Summary: PPARd-bla cells were dispensed at 3000 cells/5uL/well in 1536-well black wall/clear bottom plates using a Multidrop Combi (Thermo Fisher Scientific, Waltham, MA) dispenser. After the assay plates were incubated at 37 C and 5% CO2 for 5 h, 23 nL of compounds dissolved in DMSO, positive controls or DMSO only was transferred to the assay plate by a Pintool station (Kalypsys, San Diego, CA), followed by addition of 1ul L165041 (300 nM, final concentration in the wells). The assay plates were incubated at 37 C for 17 h, and then 1 uL of LiveBLAzerTM B/G FRET substrate was added using a Bioraptr Flying Reagent Dispenser (FRD) workstation (Beckman Coulter, Indianapolis, IN, USA). The assay plates were incubated at room temperature for 2 h and fluorescence intensity was measured by an Envision plate reader (PerkinElmer, Shelton, CT). For cell viability readout that measures cytotoxicity, 3 ul/well of CellTiter-Glo reagent was added into the assay plates using a Bioraptr FRD. After 30 min incubation at room temperature, the luminescence intensity in the plates was measured using a ViewLux plate reader (PerkinElmer).
Potency is read from the fitted curve at half-maximal effect.

SMILES	Potency
CC(C)(Cl)[N+](=O)[O-]	inactive
N#C/C(N)=C(/N)C#N	inactive
Cc1ccccc1C(=O)Nc1cccc(OC(C)C)c1	inactive
CC[C@H]1C[C@H]2[C@@H]3CCC4=CC(=O)CC[C@@H]4[C@H]3CC[C@]2(C)[C@H]1O	inactive
C=CCN1CC[C@]23c4c5ccc(O)c4O[C@H]2C(=O)CC[C@@]3(O)[C@H]1C5	inactive
CCC(COC(=O)c1cc(OC)c(OC)c(OC)c1)(c1ccccc1)N(C)C (stereo not given)	inactive
N#CCc1ccccc1	inactive
CCn1cc[n+](C)c1	inactive
N#Cc1ccc(Cl)cc1	inactive
COC(=O)C(Cl)C(=O)OC	inactive
NS(=O)(=O)C(F)(F)C(F)(F)C(F)(F)C(F)(F)C(F)(F)C(F)(F)C(F)(F)C(F)(F)F	inactive
CCOP(=S)(Oc1ccc([N+](=O)[O-])cc1)c1ccccc1 (stereo not given)	inactive
CCOS(C)(=O)=O	inactive
CCOP(=O)(OCC)SCCSCC	inactive
Cc1ccc2ccccc2c1	inactive
O=[N+]([O-])C(Br)(CO)CO	inactive
CCOc1nc(F)cc2nc(S(=O)(=O)Nc3c(Cl)cccc3Cl)nn12	inactive
COC1=CC(=O)O[C@@H](CCc2ccccc2)C1	inactive
CC1Sc2c(C(=O)O)c(=O)c3cc(F)c(N4CCNCC4)cc3n21 (stereo not given)	inactive
COc1c(C(C)(C)C)cc([N+](=O)[O-])c(C)c1[N+](=O)[O-]	inactive

SMILES	Potency
CN(N=O)c1ccc([N+](=O)[O-])cc1	inactive
Cl/C=C\C[N+]12CN3CN(CN(C3)C1)C2	inactive
COc1nn(C(=O)NS(=O)(=O)c2ccccc2OC(F)(F)F)c(=O)n1C	inactive
COC(=O)c1cncn1C(C)c1ccccc1 (stereo not given)	inactive
COC(C)(C)CCC[C@H](C)C/C=C/C(C)=C/C(=O)OC(C)C	inactive
CCc1ccc(C(=O)NN(C(=O)c2cc(C)cc(C)c2)C(C)(C)C)cc1	inactive
CCCCCCC#N	inactive
O=C(O)C(F)(F)C(F)(F)C(F)(F)C(F)(F)C(F)(F)C(F)(F)C(F)(F)C(F)(F)C(F)(F)F	inactive
CC(C)=CCOc1c2occc2cc2ccc(=O)oc12	inactive
O=Cc1ccc2c(c1)OCO2	inactive
CCOc1ccc(C(C)(C)COCc2cccc(Oc3ccccc3)c2)cc1	inactive
CN(C)c1ccc(N(C)C)cc1	inactive
O=C(O)C1(c2ccc3c(c2)OC[C@H](Cc2ccc(-c4ccccc4)cc2)[C@H]3O)CCCC1	43.6 µM (active)
C[C@]12CC[C@H]3[C@@H](CCC4=CC(=O)CC[C@@H]43)[C@@H]1CC[C@@H]2OC(=O)CCC1CCCCC1	inactive
Oc1ccc(Cl)c(Cl)c1Cl	inactive
O=C(O)COc1ccc(Cl)cc1	inactive
C/C=C/C=O	inactive
O=C(NC(=O)c1c(F)cccc1F)Nc1cc(Cl)c(Oc2ncc(C(F)(F)F)cc2Cl)c(Cl)c1	inactive
CN1C[C@H](CNC(=O)OCc2ccccc2)C[C@@H]2c3cccc4c3c(cn4C)C[C@H]21	13.3 µM (active)
Nc1ccc([N+](=O)[O-])cc1[N+](=O)[O-]	inactive
